Test results: the supplement of paper PMC12669032
Where “and” joins values, the source holds several entries; their conditions need not be identical. Identical values can stand only once. A number with no mark means an inactive call.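 Rule for the calls: active = AUC reduced over 20% with Padj below 0.05 in at least 2 of 3 replicates; inactive = otherwise.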

Assays:
Assay in all cases: growth AUC relative to DMSO control (median of replicates) (fraction); higher = more growth (less inhibition), active = hit call of the paper
Details in all cases: 20 µM; 24 h
[1] = tested on: Akkermansia muciniphila
Summary of the method: (§1)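 Hourly OD600 readings over 24 h tracked anaerobic gut bacterial monocultures grown at 37 °C in mGAM from OD600 0.05 with 20 µM compound (1% DMSO). After the minimum OD was set to 0, area under the growth curve was normalised to the plate median of solvent-only wells, or to row and column medians on the industrial chemical plate. Values are medians of three biological replicates grown on separate days.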

[2] = tested on: Bacteroides caccae
Summary of the method: as §1

[3] = tested on: Bacteroides clarus
Summary of the method: as §1

[4] = tested on: Bacteroides dorei
Summary of the method: as §1

[5] = tested on: Bacteroides stercoris
Summary of the method: as §1

[6] = tested on: Bacteroides thetaiotaomicron
Summary of the method: as §1

[7] = tested on: Bacteroides uniformis
Summary of the method: as §1

[8] = tested on: Bifidobacterium longum subsp. longum
Summary of the method: as §1

[9] = tested on: Clostridium difficile
Summary of the method: as §1

[10] = tested on: Collinsella aerofaciens
Summary of the method: as §1

[11] = tested on: Coprococcus comes
Summary of the method: as §1

[12] = tested on: Escherichia coli ED1a
Summary of the method: as §1

[13] = tested on: Escherichia coli IAI1
Summary of the method: as §1

[14] = tested on: Eubacterium rectale
Summary of the method: as §1

[15] = tested on: Fusobacterium nucleatum subsp. animalis
Summary of the method: as §1

[16] = tested on: Lactobacillus gasseri
Summary of the method: as §1

[17] = tested on: Lactobacillus paracasei
Summary of the method: as §1

[18] = tested on: Odoribacter splanchnicus
Summary of the method: as §1

[19] = tested on: Parabacteroides distasonis
Summary of the method: as §1

[20] = tested on: Parabacteroides merdae
Summary of the method: as §1

SMILES | growth AUC [1] | growth AUC [2] | growth AUC [3] | growth AUC [4] | growth AUC [5] | growth AUC [6] | growth AUC [7] | growth AUC [8] | growth AUC [9] | growth AUC [10] | growth AUC [11] | growth AUC [12] | growth AUC [13] | growth AUC [14] | growth AUC [15] | growth AUC [16] | growth AUC [17] | growth AUC [18] | growth AUC [19] | growth AUC [20]
Nc1c([N+](=O)[O-])ccc(Oc2ccccc2)c1Cl | 0.741 | 0.964 | 0.861 | 0.941 | 0.925 | 0.941 | 0.978 | 0.871 | 0.982 | 0.897 | 0.903 | 1.01 | 1.01 | 0.887 | 0.947 | 1.02 | 0.832 | 0.935 | 0.951 | 0.912
CCCN(CCC)c1c([N+](=O)[O-])cc(S(N)(=O)=O)cc1[N+](=O)[O-] | 0.998 | 0.956 | 0.896 | 0.932 | 0.809 | 0.948 | 0.89 | 0.987 | 0.975 | 0.975 | 0.973 | 0.996 | 0.973 | 0.894 | 0.9 | 0.935 | 0.942 | 0.934 | 0.971 | 0.997
CCCCN(CC)C(=O)SCCC | 0.957 | 1.01 | 1.01 | 0.972 | 1.11 | 0.979 | 0.976 | 0.983 | 1.03 | 0.982 | 1.03 | 1.01 | 1.01 | 0.982 | 1.07 | 0.972 | 1.02 | 0.981 | 1.01 | 1.02
CC1(C)[C@H](/C=C(\Cl)C(F)(F)F)[C@@H]1C(=O)O[C@@H](C#N)c1cccc(Oc2ccccc2)c1 | 1.14 | 0.983 | 0.994 | 0.972 | 0.971 | 0.997 | 0.984 | 0.963 | 0.988 | 0.932 | 0.959 | 1 | 0.992 | 0.961 | 0.953 | 0.853 | 0.996 | 1 | 0.985 | 0.957
ClC1C(Cl)C(Cl)C(Cl)C(Cl)C1Cl (centres undefined) |  |  |  |  |  |  |  |  |  | 1.02 and 1.01 and 1.03 |  | 0.985 and 1.04 and 1.03 | 1 and 1.02 and 1.01 | 1.02 and 0.946 and 1.01 |  |  |  |  |  | 
COc1cnc(OC)n2nc(NS(=O)(=O)c3c(OCC(F)F)cccc3C(F)(F)F)nc12 | 0.962 | 1.03 | 1.01 | 0.993 | 0.991 | 1.01 | 1.01 | 0.994 | 0.993 | 0.991 | 1.01 | 1.01 | 1.02 | 0.954 | 0.96 | 1.08 | 0.965 | 1.01 | 1.01 | 1.01
CCOP(=S)(Oc1ccc([N+](=O)[O-])cc1)c1ccccc1 (centres undefined) | 1.06 | 0.961 | 1.02 | 0.972 | 1.11 | 1.01 | 0.919 | 1.02 | 1.03 | 0.996 | 0.949 | 1.04 | 1.05 | 1.02 | 1.09 | 1.04 | 1.07 | 1.09 | 0.947 | 0.99
CNC(=O)/C(=N/OC)c1ccccc1Oc1ccccc1 | 0.883 | 1.01 | 0.972 | 0.982 | 1.02 | 0.975 | 0.997 | 0.942 | 1 | 0.998 | 0.989 | 1 | 0.997 | 0.977 | 0.968 | 1.04 | 1.05 | 0.992 | 0.995 | 0.997
CCNc1nc(Cl)nc(NC(C)(C)C)n1 | 1.01 | 0.987 | 0.977 | 0.978 | 0.996 | 0.967 | 1 | 1.01 | 0.977 | 0.971 | 0.995 | 0.977 | 1.01 | 1.07 | 0.975 | 0.947 | 1.03 | 1.01 | 0.992 | 0.979
CCOC(=O)CC(SP(=O)(OC)OC)C(=O)OCC (centres undefined) | 1.24 | 0.989 | 0.992 | 0.919 | 0.976 | 1.01 | 0.972 | 0.996 | 0.952 | 0.973 | 1 | 0.97 | 0.976 | 1.09 | 0.893 | 0.883 | 0.973 | 0.913 | 0.902 | 0.975
CCOP(=O)(NC(C)C)Oc1ccc(SC)c(C)c1 (centres undefined) | 1.19 | 0.974 | 0.982 | 0.877 | 0.92 | 0.998 | 0.931 | 1.01 | 0.976 | 0.95 | 0.974 | 0.985 | 0.953 | 1.04 | 0.903 | 0.895 | 0.965 | 0.954 | 0.77 | 0.966
CCOP(=O)(NC(C)C)Oc1ccc(S(C)(=O)=O)c(C)c1 (centres undefined) | 1.03 | 1.01 | 1.04 | 1.04 | 1.05 | 1.02 | 1.01 | 0.986 | 1.04 | 1.01 | 1.06 | 1.03 | 1.02 | 1.03 | 1.03 | 0.993 | 1.03 | 1.05 | 1.06 | 1.04
C=CCC1=C(C)C(OC(=O)C2C(C=C(C)C)C2(C)C)CC1=O (centres undefined) | 1.05 | 0.994 | 1 | 0.97 | 0.832 | 0.968 | 0.98 | 0.963 | 1 | 0.957 | 0.986 | 1.01 | 1 | 0.927 | 0.946 | 0.868 | 0.949 | 0.996 | 0.846 | 0.96
O=C1C2(Cl)C3(Cl)C4(Cl)C(Cl)(Cl)C5(Cl)C3(Cl)C1(Cl)C5(Cl)C24Cl (centres undefined) | 0.849 | 0.0318 (active) | 0.02 (active) | 0.0186 (active) | 0.00866 (active) | 0.0105 (active) | 0.0112 (active) | 0.28 (active) | 0.0161 (active) | 0.0984 (active) | 0.0378 (active) | 0.98 | 0.969 | 0.696 | 0.757 | 0.135 (active) | 0.061 (active) | 0.0248 (active) | 0.0157 (active) | 0.0229 (active)
Clc1ccccc1Cl | 0.952 | 1.02 | 1.02 | 0.992 | 0.991 | 0.986 | 1.03 | 1.11 | 0.996 | 0.975 | 1.02 | 0.971 | 0.994 | 0.972 | 0.975 | 0.948 | 1.02 | 0.95 | 0.996 | 1.01
CN(C)c1nc(=O)n(C2CCCCC2)c(=O)n1C | 0.966 | 1.03 | 0.985 | 1 | 1.07 | 1.05 | 1.01 | 1.01 | 1.02 | 1.01 | 1.03 | 0.994 | 0.984 | 0.978 | 1.11 | 1.01 | 0.943 | 1.02 | 1.03 | 1.01
Nc1ccc(Cl)cc1Cl | 1.06 | 1 | 1.01 | 1.02 | 0.97 | 1.03 | 0.993 | 1.04 | 1.03 | 1.04 | 1.03 | 1.01 | 1 | 1.01 | 1.11 | 1.02 | 0.976 | 1.1 | 1.02 | 1.01
CCOP(=S)(OCC)Oc1ccc2c(C)c(Cl)c(=O)oc2c1 | 1.1 | 0.952 | 0.957 | 0.98 | 0.891 | 0.934 | 0.95 | 0.968 | 1 | 1 | 1 | 1.02 | 1.01 | 1.11 | 1.01 | 0.991 | 0.998 | 1.01 | 0.748 (active) | 0.897
